Results on eight compounds are retold here after PubChem BioAssay (NCI).

About 83,000 compounds went through this panel and 20% of them were active in at least one assay; those are over-represented in the sample as a whole.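 Step 1: grow cells in 96-well plates. Step 2: add test compound at a single concentration. Step 3: incubate 48 h. Step 4: record percent growth.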 Unmarked numbers belong to inactive results. Activity calls are given as the source filed them. The calls were made as follows: active = growth percent below 10; inactive = the rest.

What all share (test): NCI-60 one-dose screen, 48 h (100 = growth as untreated, 0 = no growth, -100 = all killed)
One assay deals with HT29 colon. The note with it: 10 µM unless noted.
A further assay deals with SNB-75 CNS. Conditions: 10 µM unless noted.
The test system of the next assay is SNB-19 CNS. Conditions: 10 µM unless noted.
The test system of the next assay is U251 CNS. Conditions: 10 µM unless noted.
Another assay has as its system PC-3 prostate. Conditions: 10 µM unless noted.
Another assay relates to SK-MEL-5 melanoma. The note with it: 10 µM unless noted.
In the next assay the test system is UACC-62 melanoma. Conditions: 10 µM unless noted.
Another assay has as its system LOX IMVI melanoma. Conditions: 10 µM unless noted.
The subject of another assay is SK-MEL-28 melanoma. The note with it: 10 µM.
Another assay deals with SK-MEL-2 melanoma. The note with it: 10 µM unless noted.
For a further assay, the system named is EKVX NSCLC. The note with it: 10 µM unless noted.
The next assay concerns SN12C renal. Conditions: 10 µM unless noted.
The test system of the next assay is UO-31 renal. Conditions: 10 µM unless noted.
The subject of another assay is TK-10 renal. Conditions: 10 µM unless noted.
In another assay the test system is ACHN renal. The note with it: 10 µM unless noted.
The test system of the next assay is CAKI-1 renal. The note with it: 10 µM unless noted.
The test system of a further assay is CCRF-CEM leukemia. The note with it: 10 µM unless noted.
For another assay, the system named is MOLT-4 leukemia. Conditions: 10 µM unless noted.
Another assay relates to SR leukemia. The note with it: 10 µM unless noted.
A further assay deals with A498 renal. The note with it: 10 µM unless noted.

On to `CCCCN1CCN(c2ccc3nc(-c4ccc5nc(-c6ccc(C(F)(F)F)cc6)[nH]c5c4)[nH]c3c2)CC1`, for which the growth was -49.5% (active) with HT29 colon; -93.6% (active) with SNB-75 CNS; -91.4% (active) in the assay with SNB-19 CNS; -86.6% (active) in the assay on U251 CNS; -77% (active) in the assay with PC-3 prostate; 10.8% in the assay with SK-MEL-5 melanoma. The growth with UACC-62 melanoma is -31.6% (active); in the assay with LOX IMVI melanoma, -89.5% (active); in the assay on SK-MEL-28 melanoma, -88.3% (active); in the assay with SK-MEL-2 melanoma it was -47.5% (active); in the assay on EKVX NSCLC, -72.4% (active); with SN12C renal it was -80.9% (active). Also, the growth in the assay on UO-31 renal is -82.8% (active); in the assay with TK-10 renal it was -71.3% (active); with ACHN renal it was -99.5% (active); with CAKI-1 renal, -77.1% (active); with CCRF-CEM leukemia, -32.6% (active); in the assay on MOLT-4 leukemia, -61% (active). For the same compound, in the assay with SR leukemia, the growth is -46.8% (active).
With `O=C(/C=C/c1ccc(Cl)cc1)c1ccc(Nc2nc(NCCO)nc(Nc3ccc(Cl)cc3)n2)cc1`, the growth with HT29 colon is 30.5%; in the assay on SNB-75 CNS it was 47.5%; with SNB-19 CNS, 77.6%; with U251 CNS, 21.8%; with PC-3 prostate, 53.1%; with SK-MEL-5 melanoma, 81.5%. The growth with UACC-62 melanoma is 60.7%; with LOX IMVI melanoma it was 37.2%; in the assay on SK-MEL-28 melanoma it was 78.1%; with SK-MEL-2 melanoma, 96%; with EKVX NSCLC, 59.1%; with SN12C renal, 83.1%. The growth in the assay with UO-31 renal was 57.3%; in the assay with TK-10 renal it was 94.2%; in the assay on ACHN renal, 57.2%; in the assay on CAKI-1 renal, 67.3%; in the assay with A498 renal, 79.5%; in the assay with MOLT-4 leukemia, 46.1%. For the same compound, the growth in the assay with SR leukemia was 23.2%.
Turning to `COC(=O)c1c2c(c(C)[n+]([O-])c1C)C(=O)C=C(NCc1ccc(F)c(F)c1)C2=O`, the growth was 1.02% (active) in the assay with HT29 colon; -96.7% (active) in the assay on SNB-75 CNS; -67.2% (active) in the assay on SNB-19 CNS; -31.9% (active) in the assay on U251 CNS; 3.37% (active) with PC-3 prostate; -100% (active) in the assay with SK-MEL-5 melanoma. In addition, the growth was -83.9% (active) in the assay on UACC-62 melanoma; -72.7% (active) with LOX IMVI melanoma; -19.3% (active) in the assay on SK-MEL-28 melanoma; -50.1% (active) with SK-MEL-2 melanoma; -82.1% (active) in the assay on EKVX NSCLC; -93.7% (active) in the assay with SN12C renal. Moreover, the growth in the assay on UO-31 renal was -71.5% (active); in the assay with TK-10 renal, 3.98% (active); in the assay with ACHN renal, -78.2% (active); in the assay on CAKI-1 renal it was -10.6% (active); in the assay with CCRF-CEM leukemia, 5.3% (active); in the assay on SR leukemia it was 10.5%.
Consider `O=C(Nc1ccc(Cl)cc1)c1cc2ccccc2cc1OP(=O)(O)O`, for which the growth is 103% in the assay with HT29 colon; 24.2% with SNB-75 CNS; 21.6% in the assay with SNB-19 CNS; 18.8% in the assay on U251 CNS; 24.6% in the assay with PC-3 prostate; 3.56% (active) with SK-MEL-5 melanoma. The growth is 35.4% in the assay with UACC-62 melanoma; 22.9% with LOX IMVI melanoma; 35.9% with SK-MEL-28 melanoma; 7.63% (active) in the assay with SK-MEL-2 melanoma; 24.8% in the assay with EKVX NSCLC; 41.4% with SN12C renal. Further, the growth in the assay on UO-31 renal is 2.13% (active); in the assay on TK-10 renal, 18.7%; in the assay on ACHN renal it was 17.2%; with A498 renal it was 28.7%; with MOLT-4 leukemia, 38.9%; in the assay with SR leukemia it was 53.9%.
Turning to `COc1ccccc1C1=C(Br)C(=O)c2nc(C)ccc2C1=O`, the growth was 101% in the assay on HT29 colon; 94.4% in the assay with SNB-75 CNS; 101% in the assay with SNB-19 CNS; 102% in the assay with U251 CNS; 101% in the assay with PC-3 prostate; 100% in the assay with SK-MEL-5 melanoma. For the same compound, the growth is 88.9% with UACC-62 melanoma; 97.1% in the assay on LOX IMVI melanoma; 104% in the assay with SK-MEL-28 melanoma; 97.2% in the assay with SK-MEL-2 melanoma; 99.5% in the assay on EKVX NSCLC; 92.4% in the assay with SN12C renal. In addition, the growth in the assay with UO-31 renal is 77.2%; with TK-10 renal, 101%; with ACHN renal it was 19.9%; in the assay with CAKI-1 renal, 98.4%; with CCRF-CEM leukemia, 92%; in the assay with MOLT-4 leukemia, 117%. Further, the growth with SR leukemia was 105%.
As for `COC(=O)c1c2c(c(C)[n+]([O-])c1C)C(=O)C=C(NCc1ccccc1)C2=O`, the growth was 5.35% (active) with HT29 colon; -71.5% (active) in the assay on SNB-75 CNS; -11.4% (active) in the assay on SNB-19 CNS; -9.66% (active) in the assay with U251 CNS; 4.06% (active) in the assay with PC-3 prostate; -98.5% (active) in the assay with SK-MEL-5 melanoma. Further, the growth in the assay on UACC-62 melanoma was -72.3% (active); in the assay on LOX IMVI melanoma it was -28.2% (active); in the assay with SK-MEL-28 melanoma, 14.1%; in the assay on SK-MEL-2 melanoma, -29.6% (active); with EKVX NSCLC it was -54.9% (active); in the assay on SN12C renal, -89.1% (active). Moreover, the growth in the assay with UO-31 renal is -13.6% (active); in the assay with TK-10 renal, 18.1%; with ACHN renal, -29.5% (active); in the assay with CAKI-1 renal, 3.56% (active); with CCRF-CEM leukemia, 6.23% (active); in the assay with MOLT-4 leukemia, -36.2% (active). Also, the growth in the assay on SR leukemia is 4.44% (active).
As for `CCCCOCc1cc(CN2CCN(C)CC2)c(O)c2ncccc12`, the growth was 96% in the assay on HT29 colon; 68.2% in the assay on SNB-75 CNS; 48.6% with SNB-19 CNS; 27.8% in the assay with U251 CNS; 34.3% in the assay with PC-3 prostate; 50.6% in the assay with SK-MEL-5 melanoma. Besides, the growth is 53% in the assay with UACC-62 melanoma; 35.9% with LOX IMVI melanoma; 74.7% in the assay on SK-MEL-28 melanoma; 97.7% in the assay with SK-MEL-2 melanoma; 38.4% in the assay with EKVX NSCLC; 62% with SN12C renal. Besides, the growth in the assay on UO-31 renal was 21.3%; in the assay with ACHN renal, 27.9%; with CAKI-1 renal, 19.5%; in the assay with A498 renal, 70.1%; with CCRF-CEM leukemia, 31.8%; in the assay on MOLT-4 leukemia it was 60.6%. In the assay with SR leukemia, the growth is 35.9%.
In the case of `COc1ccc2occ(C3=C(c4c[nH]c5ccccc45)C(=O)NC3=O)c2c1`, the growth is 17.2% in the assay on HT29 colon; 16.6% in the assay with SNB-75 CNS; 51.1% with SNB-19 CNS; 43.6% in the assay with U251 CNS; 62.7% in the assay on PC-3 prostate; 47.4% with SK-MEL-5 melanoma. The growth with UACC-62 melanoma is 37.9%; in the assay on LOX IMVI melanoma, 44.9%; in the assay on SK-MEL-28 melanoma it was 58.6%; in the assay with SK-MEL-2 melanoma, 43.7%; in the assay with EKVX NSCLC, 49.4%; in the assay with SN12C renal, 38.4%. Also, the growth in the assay on UO-31 renal is 40.4%; in the assay on TK-10 renal, 81.5%; in the assay on ACHN renal, 70.2%; in the assay with CAKI-1 renal it was 36.6%; in the assay on CCRF-CEM leukemia it was 51.9%; with MOLT-4 leukemia, 30.2%. For the same compound, the growth with SR leukemia was 29.4%.
